Experiment in all cases: DAPPL (digital affinity profiling via proximity ligation, sequencing); 10 mM Tris-HCl pH 7.5, 50 mM NaCl, 1 mM DTT, 4% glycerol, room temperature, 30 min; GST-TFs on glutathione beads, 16-mer random dsDNA library, 0.1% formaldehyde crosslink after washing; high values mean tight binding
The target of one assay is T1, FLI1 (Homo sapiens, UniProt Q01543 1-452).
T1 sequence: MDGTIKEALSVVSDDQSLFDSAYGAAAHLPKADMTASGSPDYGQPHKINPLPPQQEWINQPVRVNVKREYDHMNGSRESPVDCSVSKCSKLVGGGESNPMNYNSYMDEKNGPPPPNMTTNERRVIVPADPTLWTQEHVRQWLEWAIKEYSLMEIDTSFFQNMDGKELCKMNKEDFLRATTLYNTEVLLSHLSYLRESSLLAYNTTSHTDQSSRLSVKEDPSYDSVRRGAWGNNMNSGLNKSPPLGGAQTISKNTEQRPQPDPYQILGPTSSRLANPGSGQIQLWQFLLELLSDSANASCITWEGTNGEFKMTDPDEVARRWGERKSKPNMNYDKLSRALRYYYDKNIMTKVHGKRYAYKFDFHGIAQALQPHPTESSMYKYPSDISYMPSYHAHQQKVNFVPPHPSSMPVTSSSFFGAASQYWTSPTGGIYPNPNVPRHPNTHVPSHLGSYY
As to conditions: protein: recombinant; tags: N-terminal GST; dsDNA, one strand shown. An outline of the steps:
(§1)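 Each value of binding signal is a hexamer's read frequency for a factor divided by the same hexamer's frequency in the tag-only sample. Barcoded, bead-captured GST fusions of human transcription factors made in yeast were pooled with that sample and incubated with 200 nmole of a random double-stranded 16-mer DNA library in Tris/NaCl/DTT/glycerol buffer at room temperature for 30 min. Washing, 0.1% formaldehyde crosslinking, proximity ligation, PCR and Illumina NextSeq500 sequencing followed.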

The target of the next assay is T2, ELK1 (Homo sapiens, UniProt P19419 1-428).
T2 sequence: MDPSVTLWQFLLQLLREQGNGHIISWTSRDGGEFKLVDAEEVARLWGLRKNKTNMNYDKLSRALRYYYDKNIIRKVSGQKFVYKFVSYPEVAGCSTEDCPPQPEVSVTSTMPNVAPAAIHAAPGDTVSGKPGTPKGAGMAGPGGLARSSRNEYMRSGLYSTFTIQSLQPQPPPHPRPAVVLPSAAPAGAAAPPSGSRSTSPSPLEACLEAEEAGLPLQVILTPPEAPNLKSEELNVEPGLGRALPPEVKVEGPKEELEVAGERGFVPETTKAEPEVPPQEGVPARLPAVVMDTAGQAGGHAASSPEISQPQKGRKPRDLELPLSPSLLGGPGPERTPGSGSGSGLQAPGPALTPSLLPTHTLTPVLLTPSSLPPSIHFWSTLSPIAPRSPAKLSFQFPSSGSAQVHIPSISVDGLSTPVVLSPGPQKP
As to conditions: protein: recombinant; tags: N-terminal GST; dsDNA, one strand shown. An outline of the steps: as §1

For a further assay, the target named is T3, GABPA (Homo sapiens, UniProt Q06546 1-454).
T3 sequence: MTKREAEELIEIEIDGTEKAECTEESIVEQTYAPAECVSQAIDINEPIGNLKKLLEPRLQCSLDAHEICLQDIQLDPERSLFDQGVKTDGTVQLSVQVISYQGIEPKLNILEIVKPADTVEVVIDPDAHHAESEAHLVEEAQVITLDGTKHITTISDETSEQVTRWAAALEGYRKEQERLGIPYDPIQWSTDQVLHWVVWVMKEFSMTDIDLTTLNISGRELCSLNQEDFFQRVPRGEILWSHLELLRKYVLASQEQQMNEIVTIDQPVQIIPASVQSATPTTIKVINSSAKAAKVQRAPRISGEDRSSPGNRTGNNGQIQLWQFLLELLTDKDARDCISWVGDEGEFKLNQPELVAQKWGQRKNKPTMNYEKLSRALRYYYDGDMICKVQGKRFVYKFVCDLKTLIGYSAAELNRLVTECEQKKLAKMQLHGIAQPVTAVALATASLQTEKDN
As to conditions: protein: recombinant; tags: N-terminal GST; dsDNA, one strand shown. An outline of the steps: as §1

Another assay has as its target T4, ERG (Homo sapiens, UniProt P11308 1-479).
T4 sequence: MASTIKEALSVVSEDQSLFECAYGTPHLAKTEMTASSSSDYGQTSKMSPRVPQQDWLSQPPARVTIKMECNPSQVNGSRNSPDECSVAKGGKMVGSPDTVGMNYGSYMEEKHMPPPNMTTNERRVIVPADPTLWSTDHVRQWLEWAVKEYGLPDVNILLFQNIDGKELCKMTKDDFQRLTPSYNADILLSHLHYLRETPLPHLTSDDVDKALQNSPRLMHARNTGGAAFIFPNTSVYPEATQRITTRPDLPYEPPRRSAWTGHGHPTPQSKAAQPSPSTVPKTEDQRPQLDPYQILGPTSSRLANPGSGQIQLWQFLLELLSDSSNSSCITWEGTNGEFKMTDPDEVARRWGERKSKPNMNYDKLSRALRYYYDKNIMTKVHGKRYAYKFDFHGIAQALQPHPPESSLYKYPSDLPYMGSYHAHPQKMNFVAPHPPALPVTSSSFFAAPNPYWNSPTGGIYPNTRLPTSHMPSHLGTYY
To be noted: protein: recombinant; tags: N-terminal GST; dsDNA, one strand shown. An outline of the steps:
as §1

In a further assay the target is ELF1 (Homo sapiens, UniProt P32519 1-619). To be noted: protein: recombinant; tags: N-terminal GST; dsDNA, one strand shown. An outline of the steps:
as §1

A further assay addresses T5, EHF (Homo sapiens, UniProt Q9NZC4 1-300).
T5 sequence: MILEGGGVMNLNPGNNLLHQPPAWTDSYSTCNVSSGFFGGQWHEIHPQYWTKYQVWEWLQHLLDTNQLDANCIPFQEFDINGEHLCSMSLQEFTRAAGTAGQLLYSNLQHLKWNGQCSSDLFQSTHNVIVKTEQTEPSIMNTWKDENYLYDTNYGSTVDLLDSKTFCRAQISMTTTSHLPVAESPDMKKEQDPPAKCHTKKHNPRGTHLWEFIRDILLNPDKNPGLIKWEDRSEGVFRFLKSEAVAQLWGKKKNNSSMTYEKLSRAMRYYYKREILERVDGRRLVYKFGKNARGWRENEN
As to conditions: protein: recombinant; tags: N-terminal GST; dsDNA, one strand shown. An outline of the steps:
as §1

The target in the next assay is SPI1 (Homo sapiens, UniProt P17947 1-270). To be noted: protein: recombinant; tags: N-terminal GST; dsDNA, one strand shown. An outline of the steps: as §1
Another assay concerns the target SPIB (Homo sapiens, UniProt Q01892 1-262). To be noted: protein: recombinant; tags: N-terminal GST; dsDNA, one strand shown. An outline of the steps:
as §1

A further assay concerns the target T6, ELK3 (Homo sapiens, UniProt P41970 1-407).
T6 sequence: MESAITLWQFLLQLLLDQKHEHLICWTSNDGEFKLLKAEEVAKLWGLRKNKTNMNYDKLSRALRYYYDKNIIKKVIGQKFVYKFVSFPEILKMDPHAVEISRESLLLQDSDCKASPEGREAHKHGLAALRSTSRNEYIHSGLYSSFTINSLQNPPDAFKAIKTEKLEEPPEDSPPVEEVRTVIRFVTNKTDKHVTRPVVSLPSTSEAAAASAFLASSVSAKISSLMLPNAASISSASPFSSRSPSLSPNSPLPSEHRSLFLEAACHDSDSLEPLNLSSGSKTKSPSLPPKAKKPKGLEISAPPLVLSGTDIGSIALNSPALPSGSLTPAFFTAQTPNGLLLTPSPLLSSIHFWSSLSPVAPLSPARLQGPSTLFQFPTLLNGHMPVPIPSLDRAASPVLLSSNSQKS
As to conditions: protein: recombinant; tags: N-terminal GST; dsDNA, one strand shown. An outline of the steps:
as §1

The target of the next assay is T7, FEV (Homo sapiens, UniProt Q99581 1-238).
T7 sequence: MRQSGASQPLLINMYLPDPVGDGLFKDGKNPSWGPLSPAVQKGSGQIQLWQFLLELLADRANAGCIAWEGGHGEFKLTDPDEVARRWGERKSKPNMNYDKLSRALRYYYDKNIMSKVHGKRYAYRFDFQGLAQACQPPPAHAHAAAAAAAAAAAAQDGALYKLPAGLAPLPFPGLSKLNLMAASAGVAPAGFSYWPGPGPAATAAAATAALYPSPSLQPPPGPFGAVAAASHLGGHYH
To be noted: protein: recombinant; tags: N-terminal GST; dsDNA, one strand shown. An outline of the steps:
as §1

The target of a further assay is ETV5 (Homo sapiens, UniProt P41161 1-510). As to conditions: protein: recombinant; tags: N-terminal GST; dsDNA, one strand shown. An outline of the steps:
as §1

The target of a further assay is HSF1 (Homo sapiens, UniProt Q00613 1-529). As to conditions: protein: recombinant; tags: N-terminal GST; chain copies: 3; dsDNA, one strand shown. An outline of the steps: as §1
The target in another assay is ELF4 (Homo sapiens, UniProt Q99607 1-663). To be noted: protein: recombinant; tags: N-terminal GST; dsDNA, one strand shown. An outline of the steps:
as §1

A further assay has as its target T8, ELK4 (Homo sapiens, UniProt P28324-2 1-405).
T8 sequence: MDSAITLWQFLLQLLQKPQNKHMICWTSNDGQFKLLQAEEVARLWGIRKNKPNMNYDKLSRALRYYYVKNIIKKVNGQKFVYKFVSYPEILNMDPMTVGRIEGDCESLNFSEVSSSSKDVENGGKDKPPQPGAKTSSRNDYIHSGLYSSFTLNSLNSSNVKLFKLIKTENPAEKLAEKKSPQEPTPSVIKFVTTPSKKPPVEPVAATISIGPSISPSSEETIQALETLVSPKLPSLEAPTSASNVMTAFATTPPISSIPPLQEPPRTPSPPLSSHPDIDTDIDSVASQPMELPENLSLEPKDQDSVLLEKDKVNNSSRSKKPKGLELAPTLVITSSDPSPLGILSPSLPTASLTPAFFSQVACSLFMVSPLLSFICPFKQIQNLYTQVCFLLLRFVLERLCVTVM
As to conditions: protein: recombinant; tags: N-terminal GST; dsDNA, one strand shown. An outline of the steps: as §1

The target in a further assay is T9, ETV2 (Homo sapiens, UniProt O00321 1-342).
T9 sequence: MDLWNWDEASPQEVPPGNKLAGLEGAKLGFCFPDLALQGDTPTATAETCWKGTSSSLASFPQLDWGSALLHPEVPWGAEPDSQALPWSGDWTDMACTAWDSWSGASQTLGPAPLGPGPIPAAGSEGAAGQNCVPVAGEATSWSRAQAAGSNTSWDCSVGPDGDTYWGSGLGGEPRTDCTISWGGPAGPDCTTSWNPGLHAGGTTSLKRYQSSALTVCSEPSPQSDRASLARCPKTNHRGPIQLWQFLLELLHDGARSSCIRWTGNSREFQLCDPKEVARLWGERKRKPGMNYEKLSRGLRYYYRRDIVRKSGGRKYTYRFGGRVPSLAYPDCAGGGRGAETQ
To be noted: protein: recombinant; tags: N-terminal GST; dsDNA, one strand shown. An outline of the steps: as §1

The target in another assay is T10, ELF3 (Homo sapiens, UniProt P78545 1-371).
T10 sequence: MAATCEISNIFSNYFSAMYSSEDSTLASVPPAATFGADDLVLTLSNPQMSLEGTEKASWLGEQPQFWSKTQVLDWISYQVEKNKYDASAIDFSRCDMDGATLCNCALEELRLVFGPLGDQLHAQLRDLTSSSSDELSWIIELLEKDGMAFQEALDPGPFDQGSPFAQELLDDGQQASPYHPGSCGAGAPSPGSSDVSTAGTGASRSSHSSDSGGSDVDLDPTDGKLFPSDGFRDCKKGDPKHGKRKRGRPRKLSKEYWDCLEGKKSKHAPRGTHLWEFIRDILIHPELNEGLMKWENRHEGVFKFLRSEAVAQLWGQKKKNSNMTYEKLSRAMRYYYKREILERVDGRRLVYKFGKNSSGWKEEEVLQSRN
As to conditions: protein: recombinant; tags: N-terminal GST; dsDNA, one strand shown. An outline of the steps:
as §1

A further assay has as its target CRX (Homo sapiens, UniProt O43186 1-299). As to conditions: protein: recombinant; tags: N-terminal GST; dsDNA, one strand shown. An outline of the steps: as §1
For the next assay, the target named is ETV1 (Homo sapiens, UniProt P50549 1-477). To be noted: protein: recombinant; tags: N-terminal GST; dsDNA, one strand shown. An outline of the steps: as §1
Chain of ETV1 (P50549 whole entry): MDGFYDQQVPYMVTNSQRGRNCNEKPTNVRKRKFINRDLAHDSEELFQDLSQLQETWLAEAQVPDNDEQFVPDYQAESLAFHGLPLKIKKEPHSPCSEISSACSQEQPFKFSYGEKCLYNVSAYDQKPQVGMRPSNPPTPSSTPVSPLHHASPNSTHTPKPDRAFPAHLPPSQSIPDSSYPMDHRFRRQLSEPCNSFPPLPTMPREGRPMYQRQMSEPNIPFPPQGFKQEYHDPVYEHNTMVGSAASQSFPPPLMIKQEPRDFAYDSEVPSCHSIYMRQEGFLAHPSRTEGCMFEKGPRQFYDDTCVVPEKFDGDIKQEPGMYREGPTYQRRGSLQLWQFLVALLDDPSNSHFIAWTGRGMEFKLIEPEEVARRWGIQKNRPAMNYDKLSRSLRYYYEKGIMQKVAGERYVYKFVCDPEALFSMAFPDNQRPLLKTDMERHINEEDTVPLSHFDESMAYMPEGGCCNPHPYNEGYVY

Chain of SPIB (Q01892 whole entry): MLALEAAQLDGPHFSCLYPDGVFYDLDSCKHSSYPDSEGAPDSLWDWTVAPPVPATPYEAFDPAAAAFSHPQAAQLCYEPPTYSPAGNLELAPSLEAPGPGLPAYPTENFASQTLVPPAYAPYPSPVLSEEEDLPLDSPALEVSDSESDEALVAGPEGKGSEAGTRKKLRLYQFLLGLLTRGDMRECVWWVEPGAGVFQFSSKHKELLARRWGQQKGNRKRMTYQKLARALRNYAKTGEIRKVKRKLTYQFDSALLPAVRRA
Chain of ETV5 (P41161 whole entry): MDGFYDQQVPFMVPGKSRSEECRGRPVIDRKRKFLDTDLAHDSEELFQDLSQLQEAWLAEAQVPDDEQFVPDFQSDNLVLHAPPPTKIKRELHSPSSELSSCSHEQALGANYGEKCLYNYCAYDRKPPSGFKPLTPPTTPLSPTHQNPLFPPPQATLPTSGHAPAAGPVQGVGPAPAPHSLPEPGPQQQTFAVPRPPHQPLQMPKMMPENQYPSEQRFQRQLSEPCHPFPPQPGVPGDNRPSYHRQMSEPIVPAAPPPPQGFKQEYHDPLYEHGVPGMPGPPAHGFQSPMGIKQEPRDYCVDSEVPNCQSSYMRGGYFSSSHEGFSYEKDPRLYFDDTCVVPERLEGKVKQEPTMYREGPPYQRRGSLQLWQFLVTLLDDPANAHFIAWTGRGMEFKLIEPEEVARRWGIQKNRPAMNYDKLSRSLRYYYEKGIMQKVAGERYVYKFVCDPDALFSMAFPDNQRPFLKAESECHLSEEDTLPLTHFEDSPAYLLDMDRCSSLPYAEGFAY
Chain of HSF1 (Q00613 whole entry): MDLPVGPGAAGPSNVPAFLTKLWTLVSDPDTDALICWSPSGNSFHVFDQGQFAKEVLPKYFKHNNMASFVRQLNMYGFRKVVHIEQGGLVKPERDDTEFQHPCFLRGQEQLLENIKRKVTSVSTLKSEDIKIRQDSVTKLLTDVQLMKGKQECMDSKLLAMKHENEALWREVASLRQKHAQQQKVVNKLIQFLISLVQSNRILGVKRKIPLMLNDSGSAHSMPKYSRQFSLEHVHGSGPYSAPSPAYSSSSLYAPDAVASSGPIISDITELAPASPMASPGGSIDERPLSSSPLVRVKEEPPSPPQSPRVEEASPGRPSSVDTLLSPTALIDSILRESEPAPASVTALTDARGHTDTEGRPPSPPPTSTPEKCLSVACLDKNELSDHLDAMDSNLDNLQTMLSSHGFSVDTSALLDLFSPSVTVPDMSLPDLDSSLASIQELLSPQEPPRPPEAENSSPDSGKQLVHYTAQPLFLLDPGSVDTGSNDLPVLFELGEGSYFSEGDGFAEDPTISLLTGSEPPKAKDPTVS
Chain of CRX (O43186 whole entry): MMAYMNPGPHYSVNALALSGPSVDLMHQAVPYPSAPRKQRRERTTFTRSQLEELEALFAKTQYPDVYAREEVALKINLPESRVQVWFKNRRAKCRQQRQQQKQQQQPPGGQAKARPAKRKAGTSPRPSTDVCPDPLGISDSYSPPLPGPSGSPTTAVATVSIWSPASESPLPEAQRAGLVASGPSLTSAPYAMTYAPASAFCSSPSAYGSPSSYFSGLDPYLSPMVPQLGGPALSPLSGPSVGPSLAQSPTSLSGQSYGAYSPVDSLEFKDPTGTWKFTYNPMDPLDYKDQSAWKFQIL
Chain of ELF1 (P32519 whole entry): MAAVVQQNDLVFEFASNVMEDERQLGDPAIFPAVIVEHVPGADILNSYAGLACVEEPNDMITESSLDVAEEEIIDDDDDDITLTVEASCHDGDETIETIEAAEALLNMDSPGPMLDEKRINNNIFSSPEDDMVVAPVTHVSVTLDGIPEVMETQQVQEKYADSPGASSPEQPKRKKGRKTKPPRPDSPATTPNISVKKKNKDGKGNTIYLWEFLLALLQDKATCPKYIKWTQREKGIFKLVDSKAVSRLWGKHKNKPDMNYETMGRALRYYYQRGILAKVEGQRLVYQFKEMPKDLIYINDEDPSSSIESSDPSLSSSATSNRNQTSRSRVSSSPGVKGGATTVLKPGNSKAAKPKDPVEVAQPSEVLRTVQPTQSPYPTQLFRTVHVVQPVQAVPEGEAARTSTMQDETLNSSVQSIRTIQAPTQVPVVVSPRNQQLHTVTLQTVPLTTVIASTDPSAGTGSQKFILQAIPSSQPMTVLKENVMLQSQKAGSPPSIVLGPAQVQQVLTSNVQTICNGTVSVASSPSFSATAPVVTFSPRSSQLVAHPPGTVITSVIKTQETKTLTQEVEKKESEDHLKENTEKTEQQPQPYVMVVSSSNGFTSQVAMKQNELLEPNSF
Chain of ELF4 (Q99607 whole entry): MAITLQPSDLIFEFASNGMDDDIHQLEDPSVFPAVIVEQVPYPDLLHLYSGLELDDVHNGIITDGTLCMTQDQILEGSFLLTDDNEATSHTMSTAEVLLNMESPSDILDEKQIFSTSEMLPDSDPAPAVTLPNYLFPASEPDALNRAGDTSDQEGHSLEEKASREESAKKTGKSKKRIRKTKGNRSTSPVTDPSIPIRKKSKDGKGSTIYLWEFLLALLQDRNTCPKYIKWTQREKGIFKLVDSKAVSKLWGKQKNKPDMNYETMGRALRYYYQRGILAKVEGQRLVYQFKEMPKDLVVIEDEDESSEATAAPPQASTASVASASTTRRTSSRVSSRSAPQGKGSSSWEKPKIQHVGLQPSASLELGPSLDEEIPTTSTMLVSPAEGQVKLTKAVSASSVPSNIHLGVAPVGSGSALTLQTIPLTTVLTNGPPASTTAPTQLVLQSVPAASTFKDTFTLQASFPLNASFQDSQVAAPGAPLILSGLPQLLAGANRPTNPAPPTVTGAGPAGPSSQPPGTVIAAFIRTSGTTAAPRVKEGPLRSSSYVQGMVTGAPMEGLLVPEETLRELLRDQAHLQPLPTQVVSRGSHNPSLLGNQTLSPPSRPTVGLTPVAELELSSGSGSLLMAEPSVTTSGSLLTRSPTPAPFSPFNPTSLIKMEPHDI

Consider ACAAAA, for which the binding signal with FLI1 was 1.14 fold enrichment (6-mer frequency, TF over GST control); with ELK1, 1.11 fold enrichment (6-mer frequency, TF over GST control); with GABPA, 1.15 fold enrichment (6-mer frequency, TF over GST control); in the assay with ERG, 1.18 fold enrichment (6-mer frequency, TF over GST control); with ELF1, 1.16 fold enrichment (6-mer frequency, TF over GST control); in the assay with EHF, 1.21 fold enrichment (6-mer frequency, TF over GST control). The binding signal was 1.22 fold enrichment (6-mer frequency, TF over GST control) with SPI1; 1.14 fold enrichment (6-mer frequency, TF over GST control) in the assay with SPIB; 1.16 fold enrichment (6-mer frequency, TF over GST control) in the assay with ELK3; 1.19 fold enrichment (6-mer frequency, TF over GST control) with FEV; 1.17 fold enrichment (6-mer frequency, TF over GST control) with ETV5; 1.09 fold enrichment (6-mer frequency, TF over GST control) with HSF1. Also, the binding signal with ELF4 is 1.16 fold enrichment (6-mer frequency, TF over GST control); in the assay with ELK4, 1.15 fold enrichment (6-mer frequency, TF over GST control); in the assay with ETV2, 1.11 fold enrichment (6-mer frequency, TF over GST control); in the assay with ELF3 it was 1.04 fold enrichment (6-mer frequency, TF over GST control); in the assay with CRX, 1.05 fold enrichment (6-mer frequency, TF over GST control); with ETV1, 1.13 fold enrichment (6-mer frequency, TF over GST control).

Source of the values: paper PMC7862700, “An all-to-all approach to the identification of sequence-specific readers for epigenetic DNA modifications on cytosine”.
